We go through 40 molecules from PubChem BioAssay (NCATS).

SMILES strings stand for the structures. Results filed as inconclusive are left out. A call without a number means that no potency is given here. Activity calls are given as the source filed them. Calls follow the shape of the full dose curve.

This assay deals with Vitamin D3 receptor (Homo sapiens) (UniProt P11473). In words: qHTS assay for small molecule antagonists of vitamin D receptor signaling (AID 588541).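 Also: receptor activated by calcitriol during compound treatment.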 To be noted: HEK293T VDR-UAS-bla, beta-lactamase ratio, antagonist mode; series mostly up to 76.7 µM. An excerpt: NIH Chemical Genomics Center [NCGC]
Sequence of Vitamin D3 receptor (Homo sapiens) (P11473 whole entry, looked up): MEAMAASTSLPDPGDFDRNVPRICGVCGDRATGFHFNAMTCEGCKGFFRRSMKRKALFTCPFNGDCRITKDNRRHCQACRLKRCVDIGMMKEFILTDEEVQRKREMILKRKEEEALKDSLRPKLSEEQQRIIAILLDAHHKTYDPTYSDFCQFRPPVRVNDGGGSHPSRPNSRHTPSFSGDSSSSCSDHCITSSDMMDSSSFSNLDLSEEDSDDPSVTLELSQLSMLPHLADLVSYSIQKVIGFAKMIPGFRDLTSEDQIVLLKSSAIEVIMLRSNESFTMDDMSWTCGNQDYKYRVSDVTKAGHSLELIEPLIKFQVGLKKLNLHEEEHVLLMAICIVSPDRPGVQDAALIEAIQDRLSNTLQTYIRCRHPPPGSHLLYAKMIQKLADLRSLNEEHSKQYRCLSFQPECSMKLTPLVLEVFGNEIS
U.S. Environmental Protection Agency [EPA]
National Institutes of Environmental Health Sciences [NIEHS]
National Toxicology Program [NTP]
The Vitamin D receptor (VDR) is a member of nuclear hormone receptor superfamily and it plays a critical role in calcium homeostasis and bone metabolism. It plays a role in inducing cell differentiation, inhibiting cell growth and in thrombogenicity. So, VDR that mediates these effects represents a pharmacological target in prevention and treatment of hyperproliferative malignancies, such as cancer and psoriasis, cardiovascular, immunological, inflammatory and renal diseases etc.
NCGC Assay Protocol Summary
Using a beta-lactamase reporter-gene under control of Vitamin D receptor (VDR) response element, a cell-based assay [GeneBLAzer (VDR -UAS-bla assay developed by Invitrogen] was used to measure VDR ligands signaling. GeneBLAzer VDR -UAS-bla HEK293T cells were used with assay medium containing 2% charcoal-stripped FBS. The assay was performed in clear bottom black Greiner 1536-well plates. Library compounds were measured for their ability to inhibit the reporter gene activity. Compounds were screened in a titration series in 1536-well format. The fluorescence intensity (405 nm excitation, 460/530 nm emission) was measured using an EnVision plate reader. Data was normalized relative to 1-alpha,25-Dihydroxy vitaminD3 control (50 nM, 100%) and DMSO only wells (basal, 0%). Concentration-response titration points for each compound were fitted to the Hill equation yielding concentrations of half-maximal inhibition (IC50) and maximal response (efficacy) values.
qHTS protocol for VDR beta-lactamase assay in antagonist mode
[Step] [Parameter] [Value] [Description]
1. Reagent; 5 uL; 2000 cells/well
2. Incubation; 37 C for 5 hrs
4. Controls (DMSO); 23 nL,
5. Agonist (Stimulator); 1uL; 1-alpha,25-Dihydroxy vitaminD3 at 50 nM and 3 nM final concentrations
6. Incubation; 37 C for 16 hrs
7. Detection reagent; 1 uL of CCF4-dye
8. Incubation; RT for 2 hrs
9. Detection; Fluorescence; Envision plate reader
In general terms: Quantitative high-throughput screening tests each substance at several concentrations.
Regarding `N[C@@H]1[C@@H](O)[C@H](O)[C@@H](CO)O[C@H]1O`, the Potency result was “inactive”.

In the case of `CC(C)(C)c1n[nH]c(=O)n(N)c1=O`, the Potency result was “inactive”.

Consider `Cn1c(=O)[nH]c(=O)n(C2CCC(O)CC2)c1=O` (stereo not given), for which the Potency entry is “inactive”.

As to `Nc1c(N=Nc2ccc(S(=O)(=O)CCOS(=O)(=O)O)cc2)c(S(=O)(=O)O)cc2cc(S(=O)(=O)O)c(N=Nc3ccc(S(=O)(=O)CCOS(=O)(=O)O)cc3)c(O)c12`, the Potency result is “inactive”.

Regarding `CC(C)C(=O)OCC(C)(C)C(O)C(C)C` (stereo not given), the Potency entry is “inactive”.

For `CC(C)(N=C=O)c1cccc(C(C)(C)N=C=O)c1`, the Potency entry was “inactive”.

As to `CC1(C)C(=O)N(Cl)C(=O)N1Cl`, the Potency entry was “inactive”.

As to `CCCOC(=O)c1ccc(C(=O)OCCC)nc1`, the Potency result is “inactive”.

In the case of `C=C[Si](OCCOC)(OCCOC)OCCOC`, the Potency result was “inactive”.

Consider `CS/C(=N\O)C(=O)N(C)C`, for which the Potency entry was “inactive”.

Take `CCCCOCCOCCOC(C)=O`: the Potency entry is “inactive”.

For `c1ccc2c(c1)ccc1c3ccccc3ccc21`, the Potency result is “inactive”.

For `Brc1ccc(Oc2ccc(Br)cc2)cc1`, the Potency result is “inactive”.

Turning to `CCCCCCCCCCCCCCCCCCN`, the Potency entry is “inactive”.

As to `C[Si]1(C)O[Si](C)(C)O[Si](C)(C)O1`, the Potency result is “inactive”.

As to `C=CCOc1nc(OCC=C)nc(OCC=C)n1`, the Potency result is “inactive”.

Turning to `CCCCNS(=O)(=O)c1ccccc1`, the Potency entry is “inactive”.

For the molecule `O=C(Cl)c1cc(Cl)cc(Cl)c1`, the Potency entry was “inactive”.

As to `CSc1ccc(Cl)cc1`, the Potency entry is “inactive”.

As for `CO[Si](CCCOCC1CO1)(OC)OC` (stereo not given), the Potency entry was “inactive”.

With `C[Si](C)(C)N[Si](C)(C)C`, the Potency result is “inactive”.

With `CCCCCCCC/C=C\CCCCCCCCCCCCC`, the Potency result was “inactive”.

For the molecule `CNc1nc(=O)n(C2CCC(O)CC2)c(=O)n1C` (stereo not given), the Potency entry is “inactive”.

In the case of `CCOC(=O)C(C)Oc1ccc(Oc2cnc3cc(Cl)ccc3n2)cc1` (stereo not given), the Potency entry is “inactive”.

On to `CN(C)C(=O)Nc1ccccc1`, for which the Potency result was “inactive”.

Take `Cc1ccc(S(=O)(=O)N=C=O)cc1`: the Potency result is “inactive”.

Consider `CCC(C)OC(=O)N1CCCCC1CCO` (stereo not given), for which the Potency result was “inactive”.

As to `CC(=O)CC(=O)Nc1ccccc1C`, the Potency result was “inactive”.

On to `Cc1c(Cl)cccc1Cl`, for which the Potency entry was “inactive”.

In the case of `O=c1oc(=O)c2cc3c(=O)oc(=O)c3cc12`, the Potency entry was “inactive”.

In the case of `CCOC(=O)C(C)Oc1ccc(Oc2nc3ccc(Cl)cc3o2)cc1` (stereo not given), the Potency entry was “inactive”.

On to `O=C(c1ccc(Cl)cc1)c1ccc(Cl)cc1`, for which the Potency result is “inactive”.

For `CCCCCCC(O)CCCCCCCCCCC(=O)OC` (stereo not given), the Potency result was “inactive”.

For `C[Si](Cl)(Cl)c1ccccc1`, the Potency entry was “inactive”.

With `Nc1ccc(N)c2c1C(=O)c1c(N)ccc(N)c1C2=O`, the Potency entry was “inactive”.

Take `O=C(Nc1ccccc1)c1cc(Cl)ccc1O`: the Potency result was “inactive”.

Take `CCc1c(C(=O)O)c(=O)cnn1-c1ccc(Cl)cc1`: the Potency entry was “inactive”.

As for `Cc1ccc(N=Nc2c(O)ccc3ccccc23)c([N+](=O)[O-])c1`, the Potency result was “inactive”.

On to `CCCCCCCC[Si](Cl)(Cl)Cl`, for which the Potency entry is “inactive”.

On to `NN(c1ccccc1)c1ccccc1`, for which the Potency result is “inactive”.
